From PubChem BioAssay AID652054 (National Center for Advancing Translational Sciences (NCATS), 2013)
The campaign covered roughly 360,000 compounds. About 9,100 (2.5%) were called active. Another 4% or so got no clear call; they are omitted. The sample as a whole holds a higher share of actives than the screen did. Values without a mark were called inactive. Cut-off read from the data, not from the text of the source: active = max response below about -50%; inconclusive = no clear call, values can overlap the other calls; inactive = above that.

These compounds were tested against D(3) dopamine receptor (Homo sapiens) (UniProt P35462) (assay: qHTS of D3 Dopamine Receptor Antagonist: qHTS). Conditions: D3R cells, DiscoveRx beta-arrestin luminescence, antagonist mode; hits give low values.
Procedure, shortened: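 Cells plated overnight at 1500 cells/well, then exposed to library compounds with dopamine controls for 90 minutes at 37 degrees C. DiscoveRx reagent added for 30–60 minutes at room temperature; luminescence read, quantitative HTS format.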
% is set by controls: 0 for no effect and ±100 for the full control effect.

Sequence of D(3) dopamine receptor (Homo sapiens) (P35462 whole entry, looked up): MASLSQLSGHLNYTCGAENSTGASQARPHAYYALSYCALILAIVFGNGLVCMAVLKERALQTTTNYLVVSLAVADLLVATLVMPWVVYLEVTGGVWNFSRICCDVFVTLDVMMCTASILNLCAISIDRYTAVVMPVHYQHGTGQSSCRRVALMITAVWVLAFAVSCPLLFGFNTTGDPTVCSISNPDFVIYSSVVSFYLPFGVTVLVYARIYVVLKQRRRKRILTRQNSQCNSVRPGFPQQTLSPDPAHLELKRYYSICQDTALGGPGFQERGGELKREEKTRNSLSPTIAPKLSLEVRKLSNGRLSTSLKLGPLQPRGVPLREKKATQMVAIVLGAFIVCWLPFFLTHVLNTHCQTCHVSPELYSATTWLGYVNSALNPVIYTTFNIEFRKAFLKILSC

Row | Structure (SMILES) | max response, negative = inhibition
1 | Cc1cccc(NC(=S)NCCN(C2CCCCC2)C2CCCC2)c1 | -65.7% (active)
2 | C=C(C)C(=O)O[C@H]1C/C(C)=C\C(=O)/C=C(\C)[C@H](O)[C@@H]2OC(=O)C(=C)[C@@H]21 | -61.4% (active)
3 | Cc1ccc(C(=O)NC2CCN(C(=O)N3CCOCC3)CC2)cc1 | 11.7%
4 | O=C(Nc1ccc(CSc2ccccc2)cc1)c1ccc(CN2CCOCC2)cc1 | 2.28%
5 | COc1ccccc1NC(=S)N1CCN(C(c2ccccc2)c2ccccc2)CC1 | -5.17%
6 | COc1cc2c(cc1OC)C(Nc1ccc(S(N)(=O)=O)cc1)=NC(C)(C)C2 | 3.38%
7 | O=S(=O)(c1ccc(OCC(O)CN2CCN(c3ccccc3Cl)CC2)cc1)N1CCOCC1 (centres undefined) | -73% (active)
8 | COc1ccc(CC2(CO)CCN(Cc3cnn(C)c3)CC2)cc1 | 4.38%
9 | COc1ccc(NC(=O)c2sccc2SCC#N)cc1 | -82.3% (active)
10 | COc1cccc(CN2CCC(C(=O)NC(c3ccc4c(c3)OCO4)c3ccccn3)CC2)c1 (centres undefined) | -21.6%
11 | CCOC(=O)C1CCN(C(=O)COc2cccc3ccccc23)CC1 | 2.44%
12 | Cc1ccccc1-c1ccc2c(c1)O[C@@H](CN(C)Cc1ccc(C(=O)O)cc1)[C@@H](C)CN([C@H](C)CO)S2(=O)=O | 17.1%
13 | CN(C)C(=O)c1cccc(-c2cnc3sc(NCc4ccc5c(c4)OCO5)nn23)c1 | 59.7%
14 | COc1ccc(NC(=O)CSc2nc(C)cs2)cc1 | 5.34%
15 | CC(C)C[C@@H](COCc1ccc(Cl)cc1)N1CCN(C(=O)c2ccc(Cl)cc2Cl)CCC1=O | 11.5%
16 | Cc1cc(C)n(CC(O)CN(c2ccccc2)S(=O)(=O)c2ccc3ccccc3c2)n1 (centres undefined) | 10.5%
17 | CSc1ccc(CN2CCC2(C)C(=O)Nc2ccc(C)c(O)c2)cc1 (centres undefined) | 51.8%
18 | Cc1noc(C)c1-c1ccc(C(=O)NCc2ccncc2)c2occc12 | -3.57%
19 | Cc1ccccc1CN1C(=O)CSCC1(C)C(=O)Nc1c(C)cccc1C (centres undefined) | 4.29%
20 | CC(=NNC(N)=O)C1CC2CCC1CC2 (centres undefined) | 16.7%
21 | COC(=O)N(C)C[C@@H]1OCc2cnnn2CCCC(=O)N([C@@H](C)CO)C[C@@H]1C | -14.7%
22 | O=C(COc1ccc(S(=O)(=O)N2CCCC2)cc1[N+](=O)[O-])N1CCCCC1 | -6.05%
23 | Cc1ccc(CN2CCN(Cc3ccc(OCCO)cc3)CC2CCO)o1 (centres undefined) | 4.23%

Row | Structure (SMILES) | max response, negative = inhibition
24 | CC1(C(=O)Nc2ccc3c(c2)OCCO3)CCN1C(=O)Cc1cc(F)ccc1F (centres undefined) | 26.4%
25 | Cc1nn(C)cc1C(=O)NNC(=S)Nc1ccc(Cl)cc1 | -63.2% (active)
26 | COc1ccc(CC(N)c2csc(NC(=O)Nc3ccc(C(C)C)cc3)n2)cc1 (centres undefined) | -12.1%
27 | Cn1c(CNC(=O)c2ccco2)nnc1SCC(=O)N1CCN(c2ccccc2)CC1 | 9.96%
28 | CC(=O)Nc1ccc(Nc2c([N+](=O)[O-])cc(S(C)(=O)=O)cc2[N+](=O)[O-])cc1 | -15.9%
29 | CCOC(=O)[C@]12CCC=C1N(Cc1ccco1)C(=O)[C@H](CC(=O)NCc1cccc(C(F)(F)F)c1)C2 | -18.6%
30 | CC1=C(C(=O)N2CCOCC2)CC(CC(=O)NCc2cccs2)C(=O)N1CCCN1CCCC1=O (centres undefined) | 0%
31 | COc1ccc2cc1Oc1ccc(cc1)C[C@H]1c3cc(c(OC)cc3CCN1C)Oc1c(O)c(OC)cc3c1[C@H](C2)N(C)CC3 | -18.7%
32 | O=C(CCl)Nc1cccc(CP(=O)(c2ccccc2)c2ccccc2)c1 | -12.5%
33 | CCCCC/C=C/C1=CC(=O)C[C@H](c2ccc(Cl)cc2)C1 | 8.93%
34 | Cc1ccc(C(C)(C)C)c(OCCCCN2CCCC2)c1 | -80.6% (active)
35 | CC(C)c1cc(C(=O)N/N=C/c2ccoc2)c(O)c(C(C)C)c1 | -60.7% (active)
36 | CCN(CC)CCCSc1nc2ccccc2s1 | -73.9% (active)
37 | CCOC(=O)N1CCN(S(=O)(=O)c2ccc(C(=O)Nc3ccc(F)cc3F)cc2)CC1 | -76.7% (active)
38 | CCCC/C=C/c1cccc2nncn12 | 11.2%
39 | CCN1CCN(C(=O)c2ccccc2N(C)S(=O)(=O)c2ccc(C)cc2)CC1 | -77.3% (active)
40 | Cc1ccc(S(=O)(=O)N/N=C\c2cc3c(cc2[N+](=O)[O-])OCO3)cc1 | -4.05%
41 | CCN(CC)CCN(C(=O)c1cc(Cl)sc1Cl)c1nc2cc3c(cc2s1)OCO3 | -11.6%
42 | C[C@H]1CN([C@@H](C)CO)C(=O)CCCn2nncc2CO[C@@H]1CN(C)S(=O)(=O)c1cccc(C#N)c1 | 12.3%
43 | Cc1ccc(N=Cc2c(O)n(-c3nccs3)c(=O)c3ccccc23)c(C)c1 | 7.33%
44 | O=C(CCCC(=O)N1CCN(c2cccc(Cl)c2)CC1)c1ccccc1 | 11.7%
45 | S=c1c2[nH]cnc2ncn1CCSc1ncnc2nc[nH]c12 | -78.7% (active)
46 | Cc1cc(=O)c2ccc(NC(=O)c3ccccc3)cc2[nH]1 | 13.3%

Row | Structure (SMILES) | max response, negative = inhibition
47 | CCOC(=O)N1CCC(Nc2c(NCCN3CCN(c4cccc(Cl)c4)CC3)c(=O)c2=O)CC1 | 0.472%
48 | CC1(C)OC(=O)C2=C(C[C@@H](C3CCCC3)O[C@@H]2c2ccc(Cl)cc2)O1 | 0.96%
49 | CC1(C)OC(=O)C2=C(C[C@@H](C3CC3)O[C@H]2CCc2cccc(Cl)c2)O1 | 12.7%
50 | CCc1ccc(NC(=O)N2CCc3ccccc3C2)cc1 | -11%
51 | O=[N+]([O-])c1ccc(C(S(=O)(=O)Cc2ccccc2)S(=O)(=O)Cc2ccccc2)cc1 | -9.27%
52 | O=C(Cc1ccc([N+](=O)[O-])cc1)NCCS(=O)(=O)N1CCN(c2ccccc2)CC1 | 3.87%
53 | CC(=O)NC1C(Oc2ccc(C=O)cc2)OC(COC(C)=O)C(OC(C)=O)C1OC(C)=O (centres undefined) | 14.4%
54 | O=C1CCN(CCc2ccccc2)CCN1CCOc1ccccc1 | -8.76%
55 | CCN1CCCC1CNC(=O)c1ccc2c(c1)NC(=O)/C(=C\c1ccccc1F)S2 (centres undefined) | -21.4%
56 | COC(=O)[C@]12CCCCC=C1N(Cc1cccc3ccccc13)C(=O)[C@H](CC(=O)N1CCOCC1)C2 | -10.3%
57 | COc1ccc(-c2cc3nc(NCCOc4ccccc4)ccn3n2)cc1 | 35.5%
58 | CCOC(=O)N1CCN(C(=O)C2CCN(Cc3ccc(OC)cc3OC)CC2)CC1 | 0.368%
59 | CCCCn1nnnc1C(c1ccccc1)N1CCN(c2ccccc2OC)CC1 (centres undefined) | -12.3%
60 | Cc1ccc(C(=O)Nc2c(-c3ccccc3)[nH][nH]c2=O)cc1 | -20.8%
61 | N#Cc1ccsc1NC(=O)CN1CCCCC1 | -12%
62 | Cc1ccc(Cl)c(OCC(=O)N2CCc3ccccc3C2)c1 | 1.13%
63 | c1cc(-c2ccc3[nH]ccc3c2)n2ccnc2c1 | 0%
64 | COc1ccccc1CN(C)c1nnnn1-c1ccccc1 | 6.89%
65 | CC1=CC(=C(C#N)c2nc3ccccc3s2)C=C(C)N1c1ccc(F)cc1F | -51.3% (active)
66 | OC[C@@H]1CN(Cc2cccs2)C[C@H](n2cnc3c(Nc4ccccc4)ncnc32)O1 | -4.85%
67 | O=C(CN1CCN(S(=O)(=O)c2ccc(Br)cc2)CC1)Nc1ccccc1C(=O)c1ccccc1 | -71.6% (active)
68 | COc1ccc2c(c1)c(=Cc1ccc(N(C)C)cc1)c1cc(-c3ccccc3)[n+](C)n12 | -65.2% (active)
69 | C=C1C(=O)OC2C1CCC(C)=CCCC1(C)OC21 (centres undefined) | -90% (active)

Row | Structure (SMILES) | max response, negative = inhibition
70 | Nc1cccc(-c2cncc(N3CCN(Cc4ccccn4)CC3)n2)c1 | -4.86%
71 | CC(=O)c1cc2c(cc1NC(=O)CN1CCCCCC1)OCO2 | -65% (active)
72 | CC(=O)N/C(=C/c1ccc(OC(F)F)cc1)C(=O)O | -58.1% (active)
73 | CCOC(=O)C1(C)CCCN(C(=O)c2ccc(F)c(Cl)c2)C1 (centres undefined) | 104%
74 | COc1cc(C)c(S(=O)(=O)N2CCOCC2)c(C)c1C | 0.216%
75 | COc1ccc(CCNS(=O)(=O)c2cccc([N+](=O)[O-])c2)cc1 | -20.3%
76 | CCN(Cc1ccncc1)C(=S)Nc1ccccc1C | 27.7%
77 | OCC1OC(n2cnc3c(N4CCCC4)ncnc32)C(O)C1O (centres undefined) | 10.4%
78 | COc1cc(NC(=O)COc2ccccc2Cl)ccc1NC(=O)C(C)C | -74% (active)
79 | OCCNc1nc(Nc2ccc(Cl)c(Cl)c2)nc2ccccc12 | -28.2%
80 | O=C(NCc1ccc(F)cc1)c1cc(C2CCCCN2C(=O)c2cccs2)on1 (centres undefined) | 12.8%
81 | CN(C)/N=C/c1cc(Cl)cc([N+](=O)[O-])c1O | -79.8% (active)
82 | CC(=O)N1Cc2cc(C(=O)NCc3cccc(F)c3)nc(-c3cccc(C4=CCCC4)c3)c2[C@H]1CCO | 4.11%
83 | Cc1ccccc1C#CC1=CC(=O)CC(C)(C)C1 | -9.95%
84 | CC(=O)NC1CC2CCCC(C1)N2CC(=O)Nc1ccccc1 (centres undefined) | -23%
85 | COc1ccc(NC(=O)C/C(C)=N/NC(=O)c2cnccn2)cc1Cl | 3.87%
86 | CCc1cccc(C)c1NC(=O)COC(=O)CNC(=O)c1cccs1 | 5.78%
87 | Cc1cccc(C(=O)OCC(=O)Nc2sccc2C(N)=O)c1C | 12.4%
88 | C[N+](C)(C)CCNC(=O)c1c[nH]c2ccccc12 | 0%
89 | COc1ccc2[nH]c3c(c2c1)CCN1C(=O)C(CC(=O)NCCCN(C)C)C[C@H](C(=O)N2CCOCC2)[C@@]31CCC1CCCC1 (some centres undefined) | 37%
